Bioassay records deposited in PubChem by National Center for Advancing Translational Sciences (NCATS).
Compounds with a hit are over-represented: about 3.2% of the library has one in this group of screens.
Nrf2 activator = Nrf2 pathway activation; AREc32 ARE-luciferase reporter (MCF7-derived line), luminescence, 24 h; Potency, µM (top dose mostly 46.1 µM), most hits filed as activators; 0.31% of 410,000 active; AID 624171; further: nearly all actives have a fitted effect of over 65% in size
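Quantitative high-throughput format: AREc32 reporter cells, 1000 per well, received compound by pin transfer and were incubated 24 hr at 37 deg C, 5% CO2, before Steady-Glo luminescence detection.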
IL2 activator = IL-2 activation; IL-2 activation reporter assay, cell-based qHTS; stimulated with anti-CD3/CD4/CD28 beads; in transgenic mouse T cells; activation, % (series mostly up to about 46 µM); 0.065% of 360,000 active; in the data active means activation above about 50%; inconclusive means mostly about 30% to 49%
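Unstimulated transgenic mouse T cells; 60-min compound exposure; bead-based TCR/CD4/CD28 stimulation; 18 h culture, 37 degrees C; dual fluorescence (EGFP, DsRed) plate cytometry.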
BRCA1 expr up = increases BRCA1 expression; AID 624202; MCF7-BRCA1-FFLuc reporter, luminescence, 48 h; response scale: scaled: vehicle 0%, 10 µM genistein 100%; 1.1% of 380,000 active; Potency, µM (top dose mostly 46.1 µM), actives largely listed as activators; further: nearly all actives have a fitted effect of over 80% in size
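Compounds are tested at multiple concentrations on MCF7 BRCA1-luciferase reporter cells seeded at 2000 per well; after 48 h, a single luminescence end-point is taken and curves fitted to the normalized data.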
p53 reactivator = mutant p53 re-activation in reporter cells | H1299 p53-A138V BP100-luciferase reporter, luminescence, 24 h | Potency, µM (titrated, usually from 92.2 µM), actives largely listed as activators | 0.063% of 320,000 active | AID 504706; further: nearly all actives have a fitted effect of over 45% in size
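p53-null H1299 cells stably carrying temperature-sensitive p53-A138V and a BP100-luciferase reporter were pinned with compounds (4-point, 1:5 series) and held 24 hrs at 37 deg C. Luminescence was read 10 min after detection reagent.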
A549 viability = counter-screen for Nrf2 inhibitors: cytotoxicity in A549 cells; A549 ARE-Fluc cells, CellTiter-Fluor viability, 18-24 h; Potency, µM (doses to about 46 µM), usual class: inhibitors; 0.16% of 390,000 active; AID 504648
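Cytotoxicity counterscreen: CellTiter-Fluor fluorescence was measured in A549 ARE_Fluc cells after 18-24 h of compound exposure in a concentration series. The subsequent BugLite luminescent read reports ARE-luciferase activity.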
Nrf2 inh = Nrf2 pathway inhibition | A549 ARE-Fluc reporter, luciferase luminescence, 18-24 h | Potency, µM (top dose mostly 46 µM), hits mostly inhibitors | 2.1% of 360,000 active; further: nearly all actives have a fitted effect of over 60% in size
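A549 ARE_Fluc cells, 5000/well, 5% FBS OPTI-MEM; compounds in dose-response, 18-24 h at 37 °C/5% CO2; CellTiter-Fluor viability read (Ex 405/Em 525), then BugLite luciferase luminescence = Nrf2 activity.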
A number is an active result; n = inactive; u = inconclusive; x = not tested or not shown; ! = not confirmed by another sample; [ ] = another dose, or the depositor's remark. Unless noted, the call rests on the fitted dose curve; in most records, active means well fitted curve in the direction sought with a large enough effect; inconclusive means small, poorly fitted or top-dose-only effect, or another doubt; inactive means no such curve, though single readings can be large; an effect the other way counts as inactive or inconclusive.

SMILES	Nrf2 activator	IL2 activator	BRCA1 expr up	p53 reactivator	A549 viability	Nrf2 inh
Clc1ccc(-n2ncc3c(N4CCCCCC4)ncnc32)cc1	n	n	n	n	n	u
COc1ccc(OC)c(S(=O)(=O)N2CCN(Cc3ccccc3)CC2)c1	n	n	n	n	n	n
O=C(NNc1c(Cl)cccc1Cl)c1sc2ccccc2c1Cl	x	x	n	x	n	n
CNc1ccc(Br)cc(C(=O)/C=C/c2ccc(Cl)cc2Cl)c1=O	8.9µM	n	n	n	21µM	u
O=C(Cc1nnc(CNC(=O)c2ccccc2)s1)Nc1ccc(C(F)(F)F)cc1Cl	x	x	x	x	n	n
COc1cc(C(=O)N2CCN(c3ncnc4sc(C)c(C)c34)CC2)cc(OC)c1OC	n	n	n	n	u	10µM
CCOC(=O)C1C(=O)C=C(c2ccc(Br)cc2)CC1c1ccco1 (stereo unspecified)	n	n	n	n	u	23.1µM
COn1c(-c2ccc(Cl)cc2)nc2ncccc21	n	n	7.1µM	n	n	u
O=C(COc1ccccc1F)Nc1ccc(Cl)c(-c2nc3ccccc3[nH]2)c1	n	x	x	x	n	n
CCOC(=O)N1CCC(NC(=O)CSCc2nc(-c3cccc(OC)c3)oc2C)CC1	n	n	n	n	n	18.4µM
Cc1ccc(OCCn2cnc3ccccc3c2=O)c([N+](=O)[O-])c1	n	n	4.5µM	n	n	u
Oc1ccc(CNc2ccc(F)cc2Cl)c2cccnc12	x	x	x	x	n	u
COc1ccc(-c2csc(N3CCN(C(=O)c4ccco4)CC3)n2)cc1	n	n	n	n	n	n
CSc1nc(-c2ccco2)nn1S(=O)(=O)c1ccc(C)cc1	n	n	n	n	n	n
COc1ccc(N2CCN(S(=O)(=O)c3ccc(F)c(C(=O)Nc4ccccc4Cl)c3)CC2)cc1	n	x	x	x	u	x
O=C(Cc1cccs1)NC1CC(=O)N(c2ccccc2)C1 (stereo unspecified)	n	x	x	x	n	x
COc1ccccc1CNS(=O)(=O)c1ccc(-c2cc(C(F)(F)F)on2)s1	n	x	x	x	n	u
COc1ccc(CNC(=O)CSc2ncc3c(n2)-c2cc(Cl)ccc2N(Cc2ccccc2)S3(=O)=O)cc1OC	n	x	n	x	n	n
O=[N+]([O-])c1nn(-c2ccc3c(c2)OCCO3)n(O)c1=NCc1ccc(F)cc1	n	n	n	u	n	u
COc1cccc(CNc2ncnc3cc(Cl)ccc23)c1	n	n	n	n	n	u
Cc1ncc(C[n+]2csc(CCO)c2C)c(N)n1	n	n	n	n	u	14.6µM!
CN(C)S(=O)(=O)c1ccc2c(c1)nc(CCC(=O)NCc1ccc(Cl)cc1)n2C	n	n	n	u	n	23µM
Cc1ccc(S(=O)(=O)n2nc(-c3ccco3)nc2SCc2ccccc2)cc1	n	n	11µM	n	n	n
COc1ccc(/C=N/n2c(N)nc3ccccc32)cc1OC	n	n	n	n	n	n
Oc1ccc(C[C@@H](CN2CCC[C@@H]2CN2C(=S)NC[C@@H]2Cc2ccccc2)N2C[C@H](Cc3ccccc3)N(CCc3ccccc3)C2=S)cc1	n	n	n	x	x	x
SMILES	Nrf2 activator	IL2 activator	BRCA1 expr up	p53 reactivator	A549 viability	Nrf2 inh
Cc1sc2ncnc(N3CCN(c4ncccn4)CC3)c2c1C	n	n	n	n	n	15µM
CC(=O)c1ccc(NC(=O)Nc2cccc(Cl)c2)cc1	n	n	7.08µM	u	n	u
COC(=O)c1ccc2nc(-c3ccco3)c(Cc3ccc(C)cc3)n2c1	11.2µM	n	n	x	x	x
O=C(CCC(=O)Nc1ccc(Cl)cc1Cl)N/N=C/c1ccc([N+](=O)[O-])o1	n	n	n	n	n	18.4µM
Cc1ccc(-c2csc3ncnc(Sc4nnnn4C4CC4)c23)cc1	x	x	n	x	x	x
Cc1ccc(-c2nc(=Nc3c(C)cc(C)cc3C)sn2-c2ccccc2)cc1	x	x	n	x	n	23µM
COc1ccc(CCn2nc(C)c([N+](=O)[O-])c2C)cc1	n	n	8.91µM	n	n	u
COc1ccc2oc(=O)c(-c3nc(C)cs3)cc2c1	n	n	u	u	n	u
O=C(O)c1ccccc1NS(=O)(=O)c1ccc2ccccc2c1	n	n	13µM	u	n	u
Cc1ccc(Nc2nc(COC(=O)C3CC3)cs2)cc1	n	n	10µM	n	n	u
Cc1cccc(C)c1OCC(=O)Nc1cccc(S(=O)(=O)N2CCCC2)c1	n	n	n	n	n	14.6µM
COc1ccc(N2CCN(C(=O)CSc3nnnn3-c3ccc4c(c3)OCCO4)CC2)cc1	n	n	n	n	n	16.4µM
Cc1ccc(Cl)cc1NC1=C/C(=N\S(=O)(=O)c2cccs2)c2ccccc2C1=O	n	n	n	n	u	16.4µM
Cc1ccc(OCc2nc(-c3ccc(C(=O)NCCc4ccc(Cl)cc4)cc3)oc2C)cc1	n	x	x	x	n	n
O=C(Nc1ccc(S(=O)(=O)N2CCc3ccccc32)cc1)c1ccco1	n	n	n	n	n[1.84 µM]	23.1µM
Cc1nc2ccc(S(=O)(=O)Nc3cccc(-c4nc5cccnc5s4)c3C)cc2s1	n	n	n	n	n	23.1µM
COc1ccc(C2Nc3ccccc3C(=O)N2Cc2ccccc2)cc1OCc1ccc(NC(C)=O)cc1 (stereo unspecified)	x	x	x	x	n	n
Cc1cc(C(=O)COc2cccnc2[N+](=O)[O-])c(C)n1-c1ccccc1F	n	n	n	n	n	u
